# Source: PubChem BioAssay AID686978 (National Center for Advancing Translational Sciences (NCATS), 2013)
# The whole screen tested about 420,000 compounds, of which about 64,000 (15%) were called active. Inconclusive results (about 27%) are left out. These entries were drawn from the full list. Values without a mark were called inactive. Calls follow the shape of the dose curve; as a rule, active = well fitted inhibition curve with a large enough effect; inconclusive = small, poorly fitted or top-dose-only effect; inactive = flat fitted curve, though single readings scatter.
# Test: qHTS for Inhibitors of human tyrosyl-DNA phosphodiesterase 1 (TDP1): qHTS in cells in absence of CPT; also: nearly all actives have a fitted effect of over 55% in size
# Conditions: DT40 Tdp1-/- hTDP1 cells, no CPT, ATP luminescence, 48 h; activity change, negative = growth inhibition: at 46.2 µM (top of the series)
# Outline: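 No-CPT arm: Tdp1-/-;hTDP1 DT40 cells (400/well) plus compounds, incubated ≥48 hr at 37 °C. Readout CellTiter-Glo luminescence.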
# % is scaled to controls: 0 for no effect and ±100 for the full control effect; potency is read from the fitted curve at half-maximal effect.
SMILES,"activity change, negative = growth inhibition",Potency
CCOc1ccc(N(Cc2ccccc2)C(=O)c2nc(S(C)(=O)=O)ncc2Cl)cc1,–,0.58 µM (active)
Cc1cccc(N2CCN(C3=C(c4ccccc4)C(=O)c4ccccc43)CC2)c1C,–,11.6 µM (active)
COC(=O)[C@@H]1C[C@@]2(O)[C@H](O)[C@H](O)[C@H](O)C[C@H]2N1Cc1ccc(C(C)(C)C)cc1,4.36%,–
O=C1OC(Cc2ccccc2)C(c2ccccc2)C1=O (centres undefined),-11.7%,–
CNC[C@H]1OCc2cnnn2CCCC(=O)N([C@H](C)CO)C[C@@H]1C,14.2%,–
CC(=O)N1CCN(S(=O)(=O)c2ccc(C)c([N+](=O)[O-])c2)C1C(C)C (centres undefined),-4.36%,–
Cc1cc(NC(=O)CSc2ncc(C(F)(F)F)cc2Cl)no1,-18.9%,–
O=C1NC(c2ccncc2)Nc2sc3c(c21)CCCC3 (centres undefined),-11.1%,–
O=C(CSc1nnc(-c2c[nH]c3ccccc23)o1)c1ccccc1,-10.2%,–
CCN1CCN(C(=O)Cn2nc(C)n3c(cc4c(OC)cccc43)c2=O)CC1,-9.41%,–
O=C1CCN(C(=O)Nc2ccccc2)N1,1.14%,–
O=C1NC[C@@H](c2ccccc2)OC(=O)[C@H](Cc2ccc(F)cc2)CC/C=C/C[C@H]1CC(=O)N(CCO)Cc1ccccc1,–,14.6 µM (active)
CCC(=O)Nc1cccc(NC(=O)CSc2nnc(-c3ccc(NS(C)(=O)=O)cc3)n2C)c1,-6.48%,–
O=C(Nc1ccccc1)c1ccccc1OCc1ccccc1,-23.2%,–
CCNC(=O)CSc1nc(-c2ccccc2)cs1,3.72%,–
CCN(CC)CCCNC(=O)CCc1ccccc1,-0.8%,–
O=C(CN1CCN(c2ncc(C(F)(F)F)cc2Cl)CC1)Nc1ccc2c(c1)OCO2,-4.82%,–
Cc1ccc(C(=O)O)cc1S(=O)(=O)NCC1CCCO1 (centres undefined),-3.24%,–
Cc1cccc(-c2ncc(CN3CCC(CO)(CCCc4ccccc4)CC3)cn2)c1,–,23.1 µM (active)
CC1(C)CC(=O)C(C=NCCN2CCN(C(=S)Nc3cccc(Cl)c3)CC2)=C(O)C1,-14.6%,–
CCOc1ccc(N=C2NC(=O)S/C2=C\c2ccc(O)cc2)cc1,-2.77%,–
NC(=O)CCCC1=NS(=O)(=O)c2ccccc2N1,2.92%,–
CN1CCN(S(=O)(=O)c2cccc(C(=O)Nc3sccc3C#N)c2)CC1,2.02%,–
CNC(=O)NC(=O)C(OC(=O)c1cccc(S(=O)(=O)N2CCCCC2)c1)c1ccccc1 (centres undefined),-15%,–
COc1ccc(CC(=O)OC(C)C(=O)Nc2ccc(S(N)(=O)=O)cc2)cc1 (centres undefined),-14.9%,–
Nc1[nH][nH]c(=O)c1N=Nc1ccc2c(c1)OCO2,-21.6%,–

SMILES,"activity change, negative = growth inhibition",Potency
COC(=O)c1c(C)oc2ccc(N(C(=O)Oc3ccccc3)S(=O)(=O)c3ccccc3)cc12,–,11.6 µM (active)
O=C(CN1CCN(c2ccccc2)CC1)Nc1ccc(F)cc1,-3.59%,–
Cc1cc2c(cc1C)N(C(=O)CN1C(=O)c3ccccc3C1=O)C(C)(C)c1ssc(=S)c1-2,–,25.9 µM (active)
O=C(NNc1nc(N2CCCC2)nc(N2CCCC2)n1)c1ccccc1,3.31%,–
O=C(c1cccc([N+](=O)[O-])c1)N1CCN(Cc2ccccc2)CC1,6.66%,–
Cc1ccc(Cl)cc1N1CCN(S(=O)(=O)c2cc3[nH]c(=O)c(=O)[nH]c3cc2C)CC1,-0.246%,–
CN(Cc1ccccc1)c1ccc(-c2nc(-c3ccccc3)no2)cc1[N+](=O)[O-],-28.4%,–
COc1ccc(N2CCN(C(=O)COC(=O)c3cccc(S(=O)(=O)Nc4ccccc4OC)c3)CC2)cc1,–,20.6 µM (active)
Cc1ccc(C(=O)Nc2nc(N)n(-c3ccccc3)n2)cc1,-12.3%,–
COc1ccc2nc(N3C(=O)C(O)=C(C(=O)c4ccco4)C3c3ccco3)sc2c1 (centres undefined),-10.9%,–
O=C(CCC(=O)n1ncc2ccccc21)NCc1ccccc1Cl,3.3%,–
COc1ccc2c(c1)CCc1c(C(=O)Nc3c(C)n(C)n(-c4ccccc4)c3=O)noc1-2,-24.4%,–
CCOn1c(SC(C)C)nc2ccccc2c1=O,-21.4%,–
COc1ccc(-c2onc(C)c2C)cc1S(=O)(=O)NCC1CCN(Cc2cccc(F)c2)CC1,–,25.9 µM (active)
COc1cccc2cc(-c3nc(Cl)c4c5c(sc4n3)CC(C)CC5)c(=O)oc12 (centres undefined),-0.111%,–
CCCCCc1nnc(NC(=O)c2ccc(=O)n(C)n2)s1,2.05%,–
COc1ccc(-c2nnc(SC(C)C#N)o2)cc1 (centres undefined),-7.87%,–
COc1ccc(/C(N)=N/OC(=O)Oc2ccccc2)cc1,0.641%,–
Cc1ccc(SCC(=O)NNC(=O)c2ccc(S(C)(=O)=O)cc2)cc1,-6.08%,–
CCOc1ccc(-c2cn(S(=O)(=O)c3cccc4nsnc34)nc2N)cc1,-13.4%,–
CCc1ccc(NS(=O)(=O)c2ccc3[nH]cc(C(=O)NCCc4cccc(C)c4)c(=O)c3c2)cc1,-25%,–
C/C(=N\NC(N)=S)c1ccncc1,10.4%,–
O=C(Cc1ccccc1Cl)N1CCN(c2ccccn2)CC1,-9.57%,–
Oc1ccc(N2CCN(C(=S)NCc3ccccc3)CC2)cc1,–,13 µM (active)
O=C(Nc1ccc(Cl)cn1)c1ccc2c(c1)OCCO2,–,18.4 µM (active)
O=C(COC(=O)c1ccc(F)cc1)Nc1ccc2c(c1)OCO2,-23.8%,–

SMILES,"activity change, negative = growth inhibition",Potency
CCOC(=O)c1ccccc1NC(=S)N1CCC(C(N)=O)CC1,-1.16%,–
O=C(O)CCCN1C(=O)c2ccccc2Sc2ncccc21,10.6%,–
Cc1noc(C)c1C(=O)N1CCOCC1,-9.18%,–
COCCNc1ncnc2ccc(-c3ccccc3CN(C)C)cc12,-13.2%,–
Cc1cc2c(c(=O)n1Cc1ccco1)C(c1ccccc1)C(C#N)=C(N)O2 (centres undefined),-6.25%,–
Clc1ccc(C[n+]2cc(-c3ccccc3)n3c2CCC3)cc1,–,5.17 µM (active)
c1ccc2cc3[nH]c(CN4CCCCC4)nc3cc2c1,-10.7%,–
O=C(CCNC(=O)Cn1ccc2ccccc2c1=O)NCCC1=CCCCC1,-1.25%,–
Cc1cccc2cc(CN(C(=O)c3cccs3)c3ccccc3)c(=O)[nH]c12,-20.8%,–
COCC1CCN(C(=O)c2ccc3oc(Cc4ccccc4)nc3c2)C1 (centres undefined),5.22%,–
Cc1ccc(-n2c(SCC(=O)Nc3cccc(F)c3)nc3c(oc4ccccc43)c2=O)cc1C,-22.3%,–
O=C(Nc1cccc(F)c1)c1coc(=O)c(Br)c1,–,2.31 µM (active)
Cc1cccc(C2c3c(n(C)c(=O)n(C)c3=O)N=C3c4ccccc4C(=O)C32)c1 (centres undefined),-57.1%,–
O=C(C1CCCO1)N1CCN(S(=O)(=O)c2ccc(Br)cc2)CC1 (centres undefined),8.03%,–
O=Cc1c(NCCCN2CCCC2=O)c2ccccc2[nH]c1=O,-12.5%,–
CSc1ccc(S(=O)(=O)N2CCC(C(=O)NCc3ccncc3)CC2)cc1,-13.1%,–
CCN(CC)P(=O)(C(NC(=O)OC)C(F)(F)C(F)(F)C(F)(F)C(F)F)N(CC)CC (centres undefined),–,inactive
COc1ccccc1CNc1nc(Nc2ccccc2Cl)c2sccc2n1,–,7.31 µM (active)
O=S(=O)(c1ccc2nc(NCc3ccccc3Cl)ccc2c1)N1CCCCC1,–,10.3 µM (active)
COCc1c(C(=O)OCC(=O)Nc2ccc(OC(F)F)cc2)oc2ccccc12,–,inactive
O=S(=O)(N1CCCCC1)N1CCNCC1,6.69%,–
Cc1ccccc1NC(=O)C1CCCN(C(=O)NCc2ccccc2)C1 (centres undefined),-7.54%,–
CCOc1ccc(C(=O)NC2CCN(S(=O)(=O)CC)CC2)cc1,-14.8%,–
COc1ccccc1C(=O)NC(=S)NC12CC3CC(CC(C3)C1)C2,-21%,–
CCC(C)NC(=O)/C=C/c1ccc(S(=O)(=O)NCc2ccco2)cc1 (centres undefined),-2.93%,–
O=C(NCc1ccccc1)C(c1cccnc1)N(C(=O)c1csnn1)c1ccc(F)cc1 (centres undefined),-2.72%,–

SMILES,"activity change, negative = growth inhibition",Potency
Cc1ccc(S(=O)(=O)NCC(C)NS(C)(=O)=O)cc1 (centres undefined),-8.89%,–
O=C(CSc1nc2ccccc2c(=O)n1CCCO)NC1CC1,24.5%,–
CCN(CC)CCN(C)C(c1ccnc2ccccc12)c1nnnn1-c1ccc2c(c1)OCCO2 (centres undefined),–,18.4 µM (active)
Cc1nnc(NC(=O)Cn2c(=O)sc3ccccc32)s1,-4.38%,–
NS(=O)(=O)c1ccc(NC(=O)CSc2nnc3c(n2)[nH]c2ccccc23)cc1,-0.0777%,–
CC(C)Nc1ccc(-n2nc3ccccc3[n+]2[O-])cc1,-25.7%,–
COc1ccccc1CNC(=O)CCn1c(=O)c2ccccc2n(CC(=O)Nc2cccc(Cl)c2)c1=O,–,18.4 µM (active)
O=C(Oc1ccccc1)c1ccc2nccnc2c1,2.88%,–
COc1cc(C(=O)OC(C)C(=O)NCC2CCCCC2)cc(NC(=O)c2ccco2)c1OC (centres undefined),–,20.6 µM (active)
CC(=O)NCC(=O)N1CCC(n2nccc2NC(=O)CCCc2ccccc2)CC1,-7.46%,–
CCCc1nc(-c2ccccc2O)n(-c2ccccc2)n1,-28.1%,–
O=C(N/C(=C\c1ccc(O)cc1)C(=O)N1CCCCC1)c1ccccc1,12.8%,–
Cc1cc(NC(=O)CN2C(=O)NC(CC(C)C)C2=O)no1 (centres undefined),17.8%,–
CSc1nc(-c2ccccc2Cl)nc2c1Cc1c(CO)cnc(C)c1O2,–,18.4 µM (active)
O=C(Oc1cccc(NC2=NS(=O)(=O)c3ccccc32)c1)c1ccncc1,-0.45%,–
CCC(C)[C@H]1COCCS(=O)(=O)N1Cc1ccc(C)cc1 (some centres undefined),-25%,–
C[C@@H]1ON(C)[C@H]2C[C@H]3c4cc(N5CCN(C)CC5)ccc4CCN3C(=O)[C@@H]12,0.647%,–
COc1ccc(-n2c(C)cc(C(=O)CSc3nnc(-c4cccs4)o3)c2C)cc1,–,16.4 µM (active)
CCOC(=O)C1=C(C)NC(C)=C(C(=O)OCC)C1C1=COCCO1,-26%,–
C=CCn1nc(C(=O)OCC)cc1-c1sc(NC(=O)c2ccccc2)nc1C,–,20.6 µM (active)
CCNC(=O)C1(C)CCCN(C(=O)c2c(C)noc2C)C1 (centres undefined),-13.2%,–
Cc1cnc(C(=O)OCC(=O)Nc2ccc(Cl)cc2Cl)cn1,-15.5%,–
COC(=O)CCC(=O)N1CCCC(CO)(Cc2ccccc2)C1 (centres undefined),-38.2%,–
COCCCNC(=O)Cn1cc(/C=C(\C#N)C(=O)N2CCN(c3ccccc3)CC2)c2ccccc21,-35.8%,–
COCCn1c(N)c(NCc2ccccc2)c(=O)[nH]c1=O,-23.5%,–
Cc1ccccc1NC(=O)c1nn(-c2ccc(F)c(F)c2)ccc1=O,0.98%,–
